# In PubChem BioAssay (NCATS):
# Where “and” joins values, the source holds several entries; their conditions need not be identical. Identical values can stand only once. Values without a mark were called inactive. Inconclusive results are not listed. Entries that show only a call come without a potency. Calls of active or inactive are those of the source. Calls come from the whole dose curve; as a rule, active = well fitted curve in the direction sought with a large enough effect; inconclusive = small, poorly fitted or top-dose-only effect, or another doubt; inactive = no such curve, though single readings can be large; an effect the other way counts as inactive or inconclusive.
# Columns and labels:
# [1] = test system: Zika virus NS2B-NS3 protease (linked construct); experiment: Primary screen NINDS Rhodamine qHTS for Zika virus inhibitors (AID 1347160); note: nearly all actives have a fitted effect of over 55% in size
# Procedure, shortened: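 Aprotinin served as in-plate control. Conditions: 25 nM linked NS2B-NS3, pH 8.0 Tris buffer, titrated compounds, 15 min preincubation and 15 min reaction with 1.5 microM Rhod110 substrate at room temperature.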
# [2] = target: Calcium and integrin-binding protein 1 (Homo sapiens) (UniProt Q99828); experiment: Primary qHTS for Identification of Calcium Integrin Binding Protein 1 (CIB1) Competitor (AID 1508620);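 note: GST tagged CIB1 binding a fluorescein labelled alphaIIb integrin peptide tracer; top concentration of the series differs between compounds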
# Procedure, shortened: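 CIB1-GST (1 uM final) and compound incubated 15 min at room temperature before adding FITC-alphaIIb peptide tracer (100 nM final). Competition for binding read by fluorescence polarization (ex 480, em 540) after another 15 min at room temperature.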
# [3] = Primary qHTS for inhibitors of nuclear receptor binding SET domain protein 2 (NSD2) in an isogenic RCH-ACV NSD2 p.E1099K mutant (9B) (AID 1645876); note: nearly all actives have a fitted effect of over 70% in size; note: potency is the fitted concentration of half-maximal effect
# [4] = target: Glutathione peroxidase 1 (Homo sapiens) (UniProt P07203); experiment: Primary qHTS Assay for Inhibitors of Recombinant Selenoprotein Glutathione Peroxidase 1 (GPX1) (AID 1845191); note: nearly all actives have a fitted effect of over 65% in size
# Procedure, shortened: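 NADPH consumption tracked by fluorescence at 340/450 nm between t=0 and t=15 min, room temperature. Final mix: 10 nM GPX1, 100 nM glutathione reductase, 1 mM GSH, 0.5 mM NADPH, 0.5 mM cumene hydroperoxide, 0.01% BSA; 30 min compound–enzyme preincubation.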
# [5] = target: Phospholipid hydroperoxide glutathione peroxidase GPX4 (Homo sapiens) (UniProt P36969); experiment: Primary qHTS Assay for Inhibitors of Recombinant Selenoprotein Glutathione Peroxidase 4 (GPX4) (AID 1845192); note: nearly all actives have a fitted effect of over 65% in size
# Procedure, shortened: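 NADPH consumption followed by fluorescence at 340/450 nm, t=0 and after 15 min at room temperature. Reaction started with cumene hydroperoxide (0.5 mM final) after 30 min compound–GPX4 preincubation; final 200 nM GPX4, 100 nM GR, 1 mM GSH, 0.5 mM NADPH.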
# [6] = target: Luciferin 4-monooxygenase (Photinus pyralis) (UniProt P08659); experiment: Primary firefly luciferase (FLuc) qHTS assay for identification of artifact compounds. (AID 1845220); conditions: outcome: dose series up to 54.1 µM unless noted; note: nearly all actives have a fitted effect of over 60% in size
# Procedure, shortened: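 FLuc 10 nM; luciferin 10 uM; ATP 10 uM; Tris-acetate pH 7.6, Mg-acetate 10 mM; 15 min RT preincubation; 5 min reaction; luminescence.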
# [7] = Primary fluorescence-based thiol-reactive (MSTI) qHTS assay for identification of artifact compounds. (AID 1845221);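 note: thiol-reactive compounds lower the probe fluorescence signal; nearly all actives have a fitted effect of over 65% in size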
# Procedure, shortened: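 MSTI probe at 4 uM final in 2% DMSO/PBS pH 7.4; compounds, 1 h at room temperature in dark. Fluorescence Ex/Em 525/598 nm, normalised to Acetyl-MSTI and MSTI, fitted to 4-parameter Hill.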
# [8] = test system: Nanoluciferase (engineered Oplophorus gracilirostris luciferase); experiment: Primary Nanoluciferase (NLuc) qHTS assay for identification of artifact compounds. (AID 1845222);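 note: NLuc secreted into diluted conditioned medium of S16 cells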
# Procedure, shortened: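 NLuc from S16 cell medium (1:55) plus test compounds, 15 min, room temperature. Luminescence after Nano-Glo (1:100) addition, 5 min.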
# [9] = Primary redox qHTS assay for identification of artifact compounds. (AID 1845223)
# Procedure, shortened: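 Redox-cycling detection via DTT (250 uM final) oxidation coupled to Amplex Red (25 uM)/HRP (250 mU/mL) in HBSS. 15 min preincubation plus 30 min after DTT, room temperature. Ex/Em 525/598 nm; 4-parameter Hill fit against DMSO and 10 uM DA3003.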
# HaCat = experiment: Cytotoxic Profiling of Annotated Libraries Using Quantitative High-Throughput Screening (AID 1296008); conditions: Five cell lines viability, CellTiter-Glo ATP luminescence, 48-72 h; max response: active compounds read low; note: nearly all actives have a fitted effect of over 60% in size; note: potency is the fitted concentration of half-maximal effect
# Procedure, shortened: (§1)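 Cytotoxicity was measured as CellTiter-Glo ATP luminescence, read after 10 min at room temperature. Compound treatment of the cells lasted 48 or 72 hr at 37 degrees Celsius in a qHTS format.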
# KB-3-1 = experiment: as above; conditions: Five cell lines viability, CellTiter-Glo ATP luminescence, 48-72 h; max response: active compounds read low
# Procedure, shortened: as §1
# [10] = P-glycoprotein substrates identified in KB-8-5-11 adenocarcinoma cell line, qHTS therapeutic library screen (AID 1346987); note: nearly all actives have a fitted effect of over 65% in size; note: potency is the fitted concentration of half-maximal effect
# Procedure, shortened: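 Human cervical adenocarcinoma KB-8-5-11 cells, selected in colchicine to over-express P-gp and assayed without it, were exposed for 72 h to titrated compounds. An ATP-based luminescent viability signal gave AC50.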
# OV90 = experiment: Primary qHTS to identify gynecologic anti-cancer compounds using libraries of approved drugs and bioactive compounds (AID 1345084); conditions: Gynecologic cancer cell panel viability, ATPlite luminescence, 48 h; series mostly up to 57.5 µM; note: nearly all actives have a fitted effect of over 55% in size; note: potency is the fitted concentration of half-maximal effect
# Procedure, shortened: (§2)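 Cells, 1,000 per well, plated 16 h, then exposed 48 h at 37 C to compounds. Viability by ATPlite luminescence after 15 min at room temperature.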
# Tov-21-G = experiment: as above; conditions: Gynecologic cancer cell panel viability, ATPlite luminescence, 48 h; series mostly up to 57.5 µM
# Procedure, shortened: as §2
# CASKI = experiment: as above; conditions: Gynecologic cancer cell panel viability, ATPlite luminescence, 48 h; series mostly up to 57.5 µM
# Procedure, shortened: as §2
# JEG-3 = experiment: as above; conditions: Gynecologic cancer cell panel viability, ATPlite luminescence, 48 h; series mostly up to 57.5 µM
# Procedure, shortened: as §2
# [11] = qHTS Assay for Identifying Gametocytocidal Compounds (AID 743244);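 note: actives lower the fluorescent signal which means gametocytes are killed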; conditions: P. falciparum 3D7 stage III-V gametocytes, alamarBlue, 72 h; max response: active compounds read low
# Procedure, shortened: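 Stage III-V P. falciparum 3D7 gametocytes, 20,000 per well, were exposed to compounds for 72 h at 37C, 5% CO2. AlamarBlue was then added for 24 h and viability was read as fluorescence at Ex 525/Em 598 nm.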
# [12] = Drug repurposing screens with cells derived from glioblastoma tumor samples (AID 1345199); conditions: GBM patient neurospheres viability, ATP luminescence, 48 h; Potency: tumour line A; series mostly up to 45.9 µM; note: nearly all actives have a fitted effect of over 40% in size; note: potency is the fitted concentration of half-maximal effect
# Procedure, shortened: (§3)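 Primary testing used CD133+ neurospheres from four GBM patients, seven concentrations, 48 h exposure and ATP-based viability; confirmation added three slower-growing patient lines.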
# astro = experiment: as above; conditions: viability, ATP luminescence, 48 h; series mostly up to 45.9 µM
# Procedure, shortened: as §3
# Sequence of Glutathione peroxidase 1 (Homo sapiens) (P07203 whole entry, looked up): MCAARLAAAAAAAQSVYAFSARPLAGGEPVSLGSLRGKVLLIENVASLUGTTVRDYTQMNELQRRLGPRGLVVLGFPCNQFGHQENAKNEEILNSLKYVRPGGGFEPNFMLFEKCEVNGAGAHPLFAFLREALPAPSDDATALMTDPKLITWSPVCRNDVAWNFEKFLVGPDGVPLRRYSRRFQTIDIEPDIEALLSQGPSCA
# Sequence of Phospholipid hydroperoxide glutathione peroxidase GPX4 (Homo sapiens) (P36969 whole entry, looked up): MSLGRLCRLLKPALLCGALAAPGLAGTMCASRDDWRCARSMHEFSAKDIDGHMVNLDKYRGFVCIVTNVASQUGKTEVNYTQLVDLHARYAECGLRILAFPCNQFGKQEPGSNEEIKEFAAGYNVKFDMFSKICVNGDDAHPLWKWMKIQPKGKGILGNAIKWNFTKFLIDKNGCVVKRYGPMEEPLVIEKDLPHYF
# Sequence of Calcium and integrin-binding protein 1 (Homo sapiens) (Q99828 whole entry, looked up): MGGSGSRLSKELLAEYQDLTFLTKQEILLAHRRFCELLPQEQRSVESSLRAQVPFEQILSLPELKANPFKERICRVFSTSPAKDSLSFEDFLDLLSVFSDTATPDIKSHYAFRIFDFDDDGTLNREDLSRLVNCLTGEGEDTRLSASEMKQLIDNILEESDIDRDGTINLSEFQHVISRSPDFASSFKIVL
smiles,measurement,setting,value
CCOC(=O)c1ccnc2cc(C(OCCN3CCCCC3)c3ccccc3Cl)sc12 (centres undefined),Potency,[1],inactive
same,Potency,[2],inactive
same,Potency,[3],23000 nM (active)
same,Potency,[4],inactive
same,Potency,[5],inactive
same,outcome,[6],inactive
same,Potency,[7],inactive
same,Potency,[8],inactive
same,Potency,[9],inactive
same,outcome,HaCat,inactive
same,max response,KB-3-1,5.4%
O=C1Nc2ccc3ncsc3c2/C1=C/c1cnc[nH]1,Potency,[10],1640 nM (active)
same,Potency,[1],inactive
same,Potency,[3],649 nM (active)
same,Potency,[4],inactive
same,Potency,[5],inactive
same,outcome,[6],inactive
same,Potency,[7],inactive
same,Potency,[8],inactive
same,Potency,[9],inactive
same,Potency,HaCat,4110 nM (active)
same,Potency,KB-3-1,2310 nM (active)
same,Potency,OV90,inactive
C[C@]12CC[C@H](O[C@@H]3O[C@H](CO)[C@@H](O)[C@H](O)[C@H]3O)CC1CC[C@@H]1C2CC[C@]2(C)[C@@H](C3=CC(=O)OC3)CC[C@]12O (some centres undefined),Potency,[1],inactive
same,Potency,[2],inactive
same,Potency,[3],2520 nM (active)
same,Potency,[4],inactive
same,Potency,[5],inactive
same,outcome,[6],inactive [at 25.7 µM]
same,Potency,[7],inactive
same,Potency,[8],inactive
same,Potency,[9],inactive
same,Potency,OV90,inactive
same,Potency,Tov-21-G,5010 nM (active)
CC(C)(O)/C=C/C(=O)[C@](C)(O)[C@H]1[C@H](O)C[C@@]2(C)[C@@H]3CC=C4[C@@H](C[C@H](O)C(=O)C4(C)C)[C@]3(C)C(=O)C[C@]12C,Potency,[10],448 nM (active)
same,Potency,[1],inactive
same,Potency,[2],inactive
same,Potency,[3],252 nM (active)
same,Potency,[4],inactive
same,Potency,[5],inactive
same,outcome,[6],inactive
same,Potency,[7],inactive
same,Potency,[8],inactive
same,Potency,KB-3-1,448 nM (active)
same,Potency,CASKI,1410 nM (active)
same,Potency,OV90,1260 nM (active)
same,Potency,Tov-21-G,1260 nM (active)
CN(CC[C@H](N)CC(=O)N[C@H]1C=C[C@@H](n2ccc(N)nc2=O)O[C@@H]1C(=O)O)C(=N)N,"activity change, negative = inhibition",[1],10.8% [at 10.7 µM]
same,Potency,[2],inactive
same,"activity change, negative = viability loss",[3],-2.6% [at 9.23 µM]
same,"activity, negative = inhibition",[4],-3.97% [at 9.52 µM]
same,outcome,[5],inactive [at 9.73 µM]
same,outcome,[6],inactive [at 11.6 µM]
same,"activity change, negative = thiol reactive",[7],-6.62% [at 11.5 µM]
same,"activity, negative = inhibition",[8],0% [at 11.6 µM]
same,redox activity (% of DA3003),[9],-9.15% [at 11.5 µM]
same,outcome,HaCat,inactive
same,"activity change, negative = cytotoxicity",CASKI,4.22% [at 11.6 µM]
same,"activity change, negative = cytotoxicity",JEG-3,12.8% [at 11.6 µM]
same,"activity change, negative = cytotoxicity",OV90,-7.37% [at 11.6 µM]
same,"activity change, negative = cytotoxicity",Tov-21-G,2.99% [at 11.6 µM]
C[C@]12CCC(=O)C[C@@H]1CC[C@@H]1[C@@H]2CC[C@@]2(C)[C@H]1CC[C@]2(C)O,max response,[11],-5.63%
same,max response,KB-3-1,-6.75%
same,Potency,[12],inactive
same,Potency,astro,inactive
CN[C@@]1(c2ccccc2Cl)CCCCC1=O,max response,[11],0.413%
same,Potency,[10],inactive
same,max response,KB-3-1,-16.7%
same,Potency,[12],inactive
same,Potency,astro,inactive
CC(=O)O[C@H]1C[C@H](O[C@H]2[C@@H](O)C[C@H](O[C@H]3[C@@H](O)C[C@H](OC4CC[C@@]5(C)C(CC[C@@H]6[C@@H]5CC[C@]5(C)[C@@H](C7=CC(=O)OC7)[C@@H](O)C[C@]65O)C4)O[C@@H]3C)O[C@@H]2C)O[C@H](C)[C@H]1O[C@@H]1O[C@H](CO)[C@@H](O)[C@H](O)[C@H]1O (some centres undefined),max response,[11],7.87%
same,Potency,[10],1300 nM (active)
same,Potency,KB-3-1,1300 nM (active)
same,Potency,astro,708 nM (active)
C1CN(P2(N3CC3)=NP(N3CC3)(N3CC3)=NP(N3CC3)(N3CC3)=N2)CCO1 (centres undefined),max response,[11],-9.28%
same,Potency,[10],inactive
same,max response,KB-3-1,42.2%
same,Potency,[12],inactive
same,Potency,astro,inactive
O=Cc1ccccc1,max response,[11],-4.29%
same,Potency,[10],inactive
same,max response,KB-3-1,-11.1% and 0.83%
same,Potency,[12],inactive
same,Potency,astro,inactive
